Laboratory results from PubChem BioAssay (NCI).
The panel holds about 83,000 compounds, 20% with a hit somewhere; the sample as a whole holds those more often.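 Values shown are percent growth following 48 h exposure of cells in 96-well plates to a single concentration of compound; below 10 was considered active.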 Unmarked numbers belong to inactive results. Active and inactive are the calls of the source.

System: NCI-H23 lung
Test: NCI-60 one-dose screen, 48 h (100 = growth as untreated, 0 = no growth, -100 = all killed)
Conditions: 10 µM unless noted

| Structure (SMILES) | growth |
| --- | --- |
| COc1cccc(/C=C2\Oc3cc(OCCN4CCCC4)ccc3C2=O)c1 | 92.2% |
| COc1ccc(-c2nc3ccc(-c4nc5ccc(N6CCN(c7ccncc7)CC6)cc5[nH]4)cc3[nH]2)cc1OC | 36.9% |
| Cc1ccc(C2=NN3C(C2)c2cc(Br)ccc2OC32CCN(Cc3ccccc3)CC2)o1 (stereo not drawn) | 94.9% |
| COc1cc2c(cc1-c1c(C)noc1C)ncc1nc(-c3ccccn3)n([C@H](C)COC(F)F)c12 | 61.1% |
| Cc1oc(-c2ccc(Cl)cc2Cl)cc1C(=O)Nc1nccs1 | 87.4% |
| COc1ccc2c(c1)c(-c1nonc1-c1cn(C)c3ccccc13)cn2C | 27.9% |
| COC(=O)c1ccc(NC(=O)c2ccc(-c3cccc([N+](=O)[O-])c3)o2)cc1 | 87.3% |
| COc1cccc(C2=NN3C(C2)c2cc(Br)cc(OC)c2OC32CCN(Cc3ccccc3)CC2)c1 (stereo not drawn) | 95.7% |
| O=C1c2cc3c(cc2-c2c1c1cc(F)c(F)cc1c(=O)n2CCCn1ccnc1)OCO3 | -11.2% (active) |
| Cc1ccc2c(C(C[N+](=O)[O-])c3ccccc3F)c(-c3ccccc3)[nH]c2c1 (stereo not drawn) | 56.9% |
| Cc1ccccc1COc1ccc(-c2onc(C)c2-c2ccc(Cl)cc2)cc1 | 73.8% |
| COC[C@H](C)n1c(C2CCOCC2)nc2cnc3cc(-c4c(C)noc4C)c(OC)cc3c21 | 70.4% |
| C#CCOc1ccc2ncnc(NCc3cccc(NC(=O)CCl)c3)c2c1 | 36.6% [8.25 µM] |
